Data on 27 compounds can be found in PubChem BioAssay AID1832 (Broad Institute, 2009).

Out of some 300,000 compounds screened, about 1,100 (0.37%) were called active. Many of the other results were omitted from the sample, so actives are more common in it than they were. A number with no mark means an inactive call.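 Rule for the calls: active = inhibition past about -25% in most replicates, and total fluorescence under double the plate's negative control median (limit read from the data); inconclusive = replicates evenly split on the limit, or fluorescence at least double controls; inactive = too little inhibition in most replicates.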

Zinc finger protein mex-5 (Caenorhabditis elegans), sequence (Q9XUB2 whole entry, looked up): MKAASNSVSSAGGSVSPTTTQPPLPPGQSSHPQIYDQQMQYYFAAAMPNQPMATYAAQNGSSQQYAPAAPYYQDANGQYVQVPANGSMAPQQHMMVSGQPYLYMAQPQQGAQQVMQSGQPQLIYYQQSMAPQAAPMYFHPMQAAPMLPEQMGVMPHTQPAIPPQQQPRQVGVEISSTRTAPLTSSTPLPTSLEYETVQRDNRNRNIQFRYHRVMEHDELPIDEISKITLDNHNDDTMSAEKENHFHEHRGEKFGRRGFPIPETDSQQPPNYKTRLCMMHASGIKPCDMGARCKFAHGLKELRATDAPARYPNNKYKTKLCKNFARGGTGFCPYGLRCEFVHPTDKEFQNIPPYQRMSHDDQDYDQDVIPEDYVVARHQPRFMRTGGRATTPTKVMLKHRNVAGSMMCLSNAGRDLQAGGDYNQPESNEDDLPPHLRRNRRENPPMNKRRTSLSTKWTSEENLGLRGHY

This test has as its target Zinc finger protein mex-5 (Caenorhabditis elegans) (UniProt Q9XUB2). Nature of the test: MEX-5 zinc finger RNA-binding disruptors – biochemical, C. elegans, fluorescence polarization, MLPCN library, primary screen (AID 1832).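 Note: 0% = DMSO and -100% = 5 µM competing unlabeled TCR2 RNA.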 The conditions noted are these: MEX-5/FITC-TCR2 RNA binding, at 10 µM, hits give low values.
As for `COc1ccc(C(=O)/C=C/c2cccnc2)c(OC)c1`, the activity score (negative = inhibition of binding) was 0.878%.

On to `CCCCN(C(=O)c1ccc(OC(F)(F)F)cc1)c1c(N)n(CCC)c(=O)[nH]c1=O`, for which the activity score (negative = inhibition of binding) is 1.98%.

As to `COc1ccc(-c2nc(CS(=O)CC(=O)NCc3ccccn3)c(C)o2)cc1` (configuration not stated), the activity score (negative = inhibition of binding) is -66% (active).

Take `Cc1cc(/C=C2\SC(=O)N(C)C2=O)c(C)n1-c1cccc(C(=O)O)c1`: the activity score (negative = inhibition of binding) is -1.93%.

Take `Cc1cc(C)nc(NNC2=CC(=O)CC(C)(C)C2)n1`: the activity score (negative = inhibition of binding) is -66.2% (active).

`Cc1nn(CC(=O)N2CCCCC2)c(=O)c2nn(-c3ccccc3)c(C)c12`: the activity score (negative = inhibition of binding) is -3.02%.

For the compound `Cc1cccn2c(=O)c3cc(C(=O)NCC4CCCO4)c(=N)n(Cc4ccc(F)cc4)c3nc12` (configuration not stated), the activity score (negative = inhibition of binding) is -0.627%.

Regarding `Cc1ccccc1NC(=S)NC(=O)Cc1ccc(Cl)cc1`, the activity score (negative = inhibition of binding) was 0.984%.

For `CCCCn1nc(C(=O)Nc2ccc(S(=O)(=O)Nc3ncccn3)cc2)c2ccccc2c1=O`, the activity score (negative = inhibition of binding) was 2.51%.

As for `Cc1cc(NC(=O)Nc2ccccc2[N+](=O)[O-])no1`, the activity score (negative = inhibition of binding) is 0.456%.

Turning to `O=S(=O)(c1ccccc1)N1CCC(c2ccccc2)CC1`, the activity score (negative = inhibition of binding) is -0.204%.

For the compound `Cc1cc(=O)n2nc(N3CCCC(C(=O)NCc4cccc(Cl)c4)C3)sc2n1` (configuration not stated), the activity score (negative = inhibition of binding) was 0.58%.

Consider `O/N=C1\CC2(Cc3nonc31)OCCO2`, for which the activity score (negative = inhibition of binding) was 2.02%.

As for `CCCn1nc(C(=O)Nc2ccc3nc(C)sc3c2)c2ccccc2c1=O`, the activity score (negative = inhibition of binding) was -34.8% (active).

Take `C=CCN1C=C2C(=O)C(C)(OC(=O)CCc3ccccc3)C(=O)C=C2C=C1c1ccc(C#N)cc1` (configuration not stated): the activity score (negative = inhibition of binding) was -5.84%.

As for `Nc1ccc2nc3c(=O)[nH]c(=S)[nH]c3nc2c1`, the activity score (negative = inhibition of binding) is -47.2% (active).

For `Cc1cc(C)nc(N/N=C/c2ccc([N+](=O)[O-])o2)n1`, the activity score (negative = inhibition of binding) was -9.59%.

As for `CN(C)C(CNC(=O)c1cccc(S(=O)(=O)Nc2ccc(Br)cc2)c1)c1ccco1` (configuration not stated), the activity score (negative = inhibition of binding) was -4.39%.

Regarding `CCOc1ncccc1C(=O)NCCc1ccc(OC)cc1`, the activity score (negative = inhibition of binding) is -0.435%.

With `CN(C)Cc1c(O)ccc2occ(C(O)c3ccccc3)c12` (configuration not stated), the activity score (negative = inhibition of binding) was 1.82%.

On to `CC1CC(C)CN(c2ccc(S(=O)(=O)N3CCOCC3)cc2)C1` (configuration not stated), for which the activity score (negative = inhibition of binding) is -0.658%.

For the compound `O=c1ccc(-c2ccc(S(=O)(=O)Nc3ccccc3)o2)n[nH]1`, the activity score (negative = inhibition of binding) was 1.3%.

Take `O=C(CCCN1C(=O)/C(=C\c2ccco2)SC1=S)Nc1cccc2ccccc12`: the activity score (negative = inhibition of binding) was -4.74%.

As to `Cc1cc(C)c(C)c(S(=O)(=O)Nc2cccnc2)c1C`, the activity score (negative = inhibition of binding) was 3.19%.

As to `CCc1ccc(CNC(=O)C2CCN(c3nnc(C)c4c(C)n(-c5ccc(C)cc5)nc34)CC2)cc1`, the activity score (negative = inhibition of binding) was -2.92%.

As to `O=C(Cn1cncn1)N/N=C/c1c2ccccc2cc2ccccc12`, the activity score (negative = inhibition of binding) was -30% (active).

For the compound `Cc1c(NC(=O)c2coc(=O)c(Br)c2)c(=O)n(-c2ccccc2)n1C`, the activity score (negative = inhibition of binding) was -44.8% (active).
